Laboratory results taken from PubChem BioAssay AID1224852 (National Center for Advancing Translational Sciences (NCATS), 2016).
Results filed as inconclusive are left out. Activity calls are given as the source filed them. Calls come from the whole dose curve; as a rule, active = well fitted curve in the direction sought with a large enough effect (not every such curve was filed as active); inconclusive = small, poorly fitted or top-dose-only effect, or effect the other way, or another doubt; inactive = no such curve, though single readings can be large or run the other way.

experiment: Cell viability assay for measurement of the protective activity of small molecules against cell death caused by Zika virus infection in human neural progenitor cells (hNPCs); settings: hNPC ZIKV-induced death protection, ATP luminescence, 72 h; series mostly up to 46.1 µM; protection, negative = more death: at the top concentration;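 note: 0% = ZIKV-infected cells without compound and 100% = uninfected cells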
In short: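 Luminescent ATP content after 72 h ZIKV infection (2 FFU/cell) of hNPCs, compounds added 1 h before virus. Protection expressed as percent inhibition of the infection-induced drop in cell viability.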

| SMILES | protection, negative = more death |
| --- | --- |
| Nc1nc2ccc([N+](=O)[O-])cc2s1 | -22.2% [at 88.3 µM] (inactive) |
| CN(C)c1ccc2cc(C(=O)N[C@@H](CCCN=C(N)CCl)C(=O)NCc3ccccc3)ccc2c1 | -80.2% (inactive) |
| Nc1cc(C(F)(F)F)ccc1S | -79.8% (inactive) |
| O=C1c2ccccc2-[n+]2ccc3c([nH]c4ccccc43)c21 | -85.7% (inactive) |
| O=C(O)c1cccc(-c2noc(-c3ccccc3F)n2)c1 | -65.3% (inactive) |
| O=C(Nc1cc2cc[nH]c2cn1)c1ccccc1 | -76.8% (inactive) |
| CC(O)=C(C#N)C(=O)Nc1ccc(C(F)(F)F)cc1 | -61.6% (inactive) |
| CNC(=O)c1ccccc1Sc1ccc2c(/C=C/c3ccccn3)n[nH]c2c1 | -66.1% (inactive) |
| CC(C)OC(=O)CCCC=CC[C@@H]1[C@H](C=C[C@@H](O)COc2cccc(C(F)(F)F)c2)[C@H](O)C[C@@H]1O | -31% (inactive) |
| CN(C)c1ccc(N=NS(=O)(=O)O)cc1 | -43.6% [at 88.3 µM] (inactive) |
| O=C1c2ccccc2C(=O)c2c1ccc(O)c2O | -21.6% (inactive) |
| CCN1CCC(n2cc(CNc3cc(Cl)c4ncc(C#N)c(Nc5ccc(F)c(Cl)c5)c4c3)nn2)CC1 | -77.7% (inactive) |
| CC(=O)OC(C)OC(=O)C(C)c1ccc(-c2ccccc2)c(F)c1 (centres undefined) | 0.83% (inactive) |
| CC(C(=O)O)c1ccc(-c2ccccc2)c(F)c1 (centres undefined) | -5.89% (inactive) |
| Nc1ncnc2c1ncn2[C@@H]1O[C@@H](CO)[C@H](O)[C@H]1O | -14.4% [at 23.8 µM] (inactive) |
| CCC(C(=O)O)c1ccc(N2Cc3ccccc3C2=O)cc1 (centres undefined) | -9.9% (inactive) |
| CC(C)Oc1ccc2c(=O)c(-c3ccccc3)coc2c1 | -49.1% (inactive) |

| SMILES | protection, negative = more death |
| --- | --- |
| NC(=O)c1cccc2[nH]c(-c3ccc([C@H]4CCCN4)cc3F)nc12 | -66.1% (inactive) |
| Cc1ccc(C(=O)c2ccc(CC(=O)O)n2C)cc1 | -31.2% (inactive) |
| c1ccc2[nH]c(-c3cscn3)nc2c1 | -20.6% (inactive) |
| CCOC1OC(=O)C[C@H]1NC(=O)[C@@H]1CCCN1C(=O)[C@@H](NC(=O)c1ccc(N)c(Cl)c1)C(C)(C)C (some centres undefined) | 3.69% (inactive) |
| CCCS(=O)c1ccc2nc(NC(=O)OC)[nH]c2c1 (centres undefined) | -43.9% (inactive) |
| Cc1ccc2c(n1)Oc1ccc(C(C)C(=O)OCC(=O)N(C)C)cc1C2 (centres undefined) | -34.7% (inactive) |
| CS(=O)(=O)c1ccc(-c2cn3ccccc3n2)cc1 | -69.3% (inactive) |
| O=C(O)[C@@H](c1ccc(OCc2ccc3ccccc3n2)cc1)C1CCCC1 | -1.95% (inactive) |
| Nc1ccc(-c2ccc3ccccc3n2)cc1 | -48.7% (inactive) |
| O=C(/C=C/c1ccc(O)cc1)c1ccc(O)cc1O | -43.6% (inactive) |
| N#CC1(c2ccc(NC(=O)c3cccnc3NCc3ccncc3)cc2)CCCC1 | -13.3% (inactive) |
| O=S(=O)(O)CCSSCCS(=O)(=O)O | -3.06% (inactive) |
| CC(=O)Oc1ccccc1C(=O)Nc1ncc([N+](=O)[O-])s1 | -68.9% [at 88.3 µM] (inactive) |
| O=C1C(Cl)=C(NCCN2CCOCC2)C(=O)c2ncccc21 | -79.3% (inactive) |
| CC(C(=O)O)c1ccc2c(c1)[nH]c1ccc(Cl)cc12 (centres undefined) | 8.12% (inactive) |
| CC(=O)Oc1cccc2c1C(=O)c1c(OC(C)=O)cc(C(=O)O)cc1C2=O | -25.4% (inactive) |
| Cc1cc(O)c2ccccc2c1O | -83.8% (inactive) |
